PubChem BioAssay AID1159580 (chemical genetic matrix, 2015)
Values joined by “and” are separate entries in the source; they are usually repeats but may differ in a detail not shown here. Identical values can stand only once. Out of some 5,500 compounds screened, about 2,000 (36%) were called active. Inconclusive results (about 18%) are left out. Rule as the data show it: active = normalized growth mostly below about 0.91 (no sharp cut-off); inconclusive = no clear call, values can overlap the other calls; inactive = mostly above about 0.92. This is one part of the list.

Assay: chemical genetic growth profiling, strain panel (AID 1159580);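 also: tested at 20 µM; growth read once vehicle control cultures reached saturation at 30 °C; 1 = growth at the plate median or of vehicle wells; lower values mean less growth of the strain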
Settings: S. cerevisiae deletion strains, growth OD

Measured: normalized growth

Cn1nnnc1SCC1=C(C(=O)O)N2C(=O)C(NC(=O)C(OC=O)c3ccccc3)C2SC1 (stereo unspecified)
inactive: locus YAL021C, strain ccr4, stronger effect = lower value 1.02 | locus YAL026C, strain drs2, stronger effect = lower value 0.999 | locus YAL030W, strain snc1, stronger effect = lower value 1 | locus YBL061C, strain skt5, stronger effect = lower value 1.01 | locus YBR009C, strain hhf1, stronger effect = lower value 1.04 | locus YBR021W, strain FUR4, stronger effect = lower value 0.986 | locus YBR023C, strain chs3, stronger effect = lower value 0.998 | locus YBR171W, strain sec66, stronger effect = lower value 0.984 | locus YBR229C, strain ROT2, stronger effect = lower value 1 | locus YBR231C, strain swc5, stronger effect = lower value 1.01 | locus YBR279W, strain paf1, stronger effect = lower value 0.999 | locus YCL011C, strain gbp2, stronger effect = lower value 1 | locus YCL016C, strain dcc1, stronger effect = lower value 1 | locus YCL029C, strain bik1, stronger effect = lower value 1.03 | locus YCL061C, strain MRC1, stronger effect = lower value 0.991 | locus YCL069W, strain vba3, stronger effect = lower value 0.992 | locus YCR088W, strain abp1, stronger effect = lower value 0.998 | locus YDL005C, strain med2, stronger effect = lower value 0.991 | locus YDL035C, strain GPR1, stronger effect = lower value 1.01 | locus YDL040C, strain nat1, stronger effect = lower value 1 | locus YDL074C, strain BRE1, stronger effect = lower value 1.02 | locus YDL101C, strain DUN1, stronger effect = lower value 1.01 | locus YDL134C, strain PPH21, stronger effect = lower value 1.01 | locus YDL185W, strain tfp1, stronger effect = lower value 1.01 | locus YDL192W, strain arf1, stronger effect = lower value 1.02 | locus YDR001C, strain nth1, stronger effect = lower value 0.991 | locus YDR069C, strain doa4, stronger effect = lower value 1 | locus YDR101C, strain arx1, stronger effect = lower value 1.03 | locus YDR137W, strain rgp1, stronger effect = lower value 1.02 | locus YDR150W, strain NUM1, stronger effect = lower value 1 | locus YDR159W, strain sac3, stronger effect = lower value 0.979 | locus YDR162C, strain NBP2, stronger effect = lower value 1.01 | locus YDR195W, strain ref2 0.949 | locus YDR297W, strain sur2, stronger effect = lower value 0.992 | locus YDR318W, strain mcm21, stronger effect = lower value 1.02 | locus YDR334W, strain swr1, stronger effect = lower value 0.995 | locus YDR335W, strain msn5, stronger effect = lower value 1 | locus YDR388W, stronger effect = lower value 1.02 | locus YDR392W, strain spt3, stronger effect = lower value 0.995 | locus YDR502C, strain sam2, stronger effect = lower value 1.02 | locus YEL003W, strain gim4, stronger effect = lower value 1 | locus YEL037C, strain rad23, stronger effect = lower value 0.994 | locus YEL061C, strain CIN8 (second series), stronger effect = lower value 0.991 | locus YEL061C, strain CIN8, stronger effect = lower value 1 | locus YER015W, strain faa2, stronger effect = lower value 1 | locus YER016W, strain bim1, stronger effect = lower value 0.997 | locus YER110C, stronger effect = lower value 1.03 | locus YER111C, strain swi4, stronger effect = lower value 0.998 | locus YER155C, strain BEM2 (second series), stronger effect = lower value 0.977 | locus YER155C, strain BEM2, stronger effect = lower value 0.99 | locus YER167W, strain BCK2, stronger effect = lower value 1 | locus YFR010W, strain ubp6, stronger effect = lower value 0.995 | locus YGL078C, strain dbp3, stronger effect = lower value 1.03 | locus YGL086W, strain mad1, stronger effect = lower value 1.01 | locus YGL167C, strain pmr1, stronger effect = lower value 1 | locus YGL173C, strain kem1, stronger effect = lower value 0.997 | locus YGL227W, strain vid30, stronger effect = lower value 0.993 | locus YGL240W, strain doc1, stronger effect = lower value 0.978 | locus YGL248W, strain PDE1, stronger effect = lower value 1.01 | locus YGL253W, strain hxk2, stronger effect = lower value 1.01 | locus YGR078C, strain PAC10, stronger effect = lower value 0.994 | locus YGR135W, strain pre9, stronger effect = lower value 1.02 | locus YGR229C, strain SMI1, stronger effect = lower value 1.01 | locus YGR252W, strain gcn5, stronger effect = lower value 1.03 | locus YHR013C, strain ard1, stronger effect = lower value 1 | locus YHR027C, strain rpn1, stronger effect = lower value 0.995 | locus YHR030C, strain SLT2, stronger effect = lower value 0.999 and 1.01 | locus YHR079C, strain IRE1 (second series), stronger effect = lower value 1.02 | locus YHR079C, strain IRE1, stronger effect = lower value 0.985 | locus YHR094C, strain hxt1, stronger effect = lower value 1.03 | locus YHR129C, strain ARP1, stronger effect = lower value 0.998 | locus YHR142W, strain chs7, stronger effect = lower value 1.02 | locus YHR200W, strain rpn10, stronger effect = lower value 1.02 | locus YIL066C, strain RNR3, stronger effect = lower value 1 | locus YIL073C, strain SPO22, stronger effect = lower value 1.07 | locus YIL125W, strain kgd1, stronger effect = lower value 1.01 | locus YIR030C, strain dcg1, stronger effect = lower value 1.03 | locus YJL092W, strain hpr5, stronger effect = lower value 0.993 | locus YJL095W, strain BCK1 (second series), stronger effect = lower value 1.01 | locus YJL095W, strain BCK1, stronger effect = lower value 1 and 0.969 | locus YJL115W, strain asf1, stronger effect = lower value 0.985 | locus YJL129C, strain trk1, stronger effect = lower value 1 | locus YJL134W, strain LCB3, stronger effect = lower value 1 | locus YJL154C, strain vps35, stronger effect = lower value 1 | locus YJL164C, strain tpk1, stronger effect = lower value 1.01 | locus YJL166W, strain qcr8, stronger effect = lower value 1.01 | locus YJL168C, strain set2, stronger effect = lower value 1.01 | locus YJL187C, strain SWE1 (second series), stronger effect = lower value 1 | locus YJL187C, strain SWE1, stronger effect = lower value 0.986 | locus YJR043C, strain POL32, stronger effect = lower value 1.01 | locus YJR066W, strain TOR1, stronger effect = lower value 0.954
